Measurements: the supplement of paper PMC8726507

System: Plasmodium falciparum NF54-HGL (transmission to Anopheles stephensi)
Test: percentage of barcode signal found in uninfected mosquitoes (transmission-blocking activity); higher = stronger blocking of transmission to mosquito, active = 80 or more
Settings: 20 µM; gametocyte preincubation time 24 h; readout time post-feed 8 days
Procedure: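 The mixture was fed to Anopheles stephensi in 96-well plates as blood meals tagged with DNA-barcoded Asaia bacteria. Eight days later, mosquitoes were classed infected or uninfected by luminescence (mean + 5 SD of unfed controls). Barcodes were quantified by Luminex MagPlex-TAG in the pooled uninfected and infected Asaia cultures, background-corrected, and the score is % of barcode signal in uninfected mosquitoes = 100*Iu/(Iu+Ii).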

SMILES	percentage of barcode signal found in uninfected mosquitoes
O=C(NCc1cc(Cl)cc(Cl)c1)c1c(C(F)(F)F)nc2ccccn12	20% (inactive)
CC(C)(C)CN1C(=O)C(c2ccccc2)(c2ccccc2)N=C1N	13.8% (inactive)
COc1ccc(S(=O)(=O)Nc2ccc(CN3CCN(C(=O)c4cccc(C#N)c4)CC3)cc2)cc1	8.68% (inactive)
COc1ccc(Cn2cnc3c(-c4ccco4)nc(Cl)nc32)cc1	21.6% (inactive)
COc1ccc(-c2cncc3ccc(C(=O)NCCCn4ccnc4)nc23)cc1	62.9% (inactive)
COc1cccc(-n2nnnc2S(C)(=O)=O)c1	70.1% (inactive)
CCc1ccc(C(NCc2nc(N)nc(N(C)C)n2)C(C)C)cc1 (stereo unspecified)	54.2% (inactive)
CC(=O)N1CCc2cc3nc(C)cc(C)c3cc21	5.33% (inactive)
COc1ccc(Oc2ccc([C@@H](C)N(C)c3ncc4c(N)nc(N)nc4n3)cc2)cc1	72.1% (inactive)
Cc1ccc2[nH]c(C3CCCNC3)c(-c3ccncc3)c2c1 (stereo unspecified)	79.4% (inactive)
Cc1[nH]c2cc(F)cc(F)c2c(=O)c1-c1ccc(Oc2ccc(OC(F)(F)F)cc2)cc1	78.3% (inactive)
CC(=O)NCC1CN(c2ccc(-c3ccc(CNCc4cn[nH]n4)cc3)c(F)c2)C(=O)O1 (stereo unspecified)	9.84% (inactive)
FC(F)(F)c1cc(NCCc2ccccc2)nc(-c2ccccn2)n1	62.2% (inactive)
COc1cccc(-c2cc3c(Nc4cccnc4)nccc3[nH]2)c1	29% (inactive)
O=C(CN1CCOCC1)Nc1ccc2ncnc(Nc3ccc(OCc4cccc(F)c4)c(Cl)c3)c2c1	1.6% (inactive)
Cc1cc(O)nc(-n2nc(C)cc2C)n1	70.1% (inactive)
